Measurements as given in article PMC4336329 (PLoS ONE, 2015).
The whole screen tested about 310,000 compounds, of which about 14,000 (4.5%) showed an effect of 50% or more. The effect is printed as a negative number. This is one part of a sample in which strong results are shown more often than they occur.

Target: human ether-à-go-go-related gene (hERG) potassium channel (human, UniProt Q12809)
Assay: primary screen, population patch clamp on CHO cells stably expressing hERG; higher = less effect of the substance
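Further: peak tail current of the secondary pulse compared with the same well before compound.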

Chain of human ether-à-go-go-related gene (hERG) potassium channel (Q12809 whole entry, looked up): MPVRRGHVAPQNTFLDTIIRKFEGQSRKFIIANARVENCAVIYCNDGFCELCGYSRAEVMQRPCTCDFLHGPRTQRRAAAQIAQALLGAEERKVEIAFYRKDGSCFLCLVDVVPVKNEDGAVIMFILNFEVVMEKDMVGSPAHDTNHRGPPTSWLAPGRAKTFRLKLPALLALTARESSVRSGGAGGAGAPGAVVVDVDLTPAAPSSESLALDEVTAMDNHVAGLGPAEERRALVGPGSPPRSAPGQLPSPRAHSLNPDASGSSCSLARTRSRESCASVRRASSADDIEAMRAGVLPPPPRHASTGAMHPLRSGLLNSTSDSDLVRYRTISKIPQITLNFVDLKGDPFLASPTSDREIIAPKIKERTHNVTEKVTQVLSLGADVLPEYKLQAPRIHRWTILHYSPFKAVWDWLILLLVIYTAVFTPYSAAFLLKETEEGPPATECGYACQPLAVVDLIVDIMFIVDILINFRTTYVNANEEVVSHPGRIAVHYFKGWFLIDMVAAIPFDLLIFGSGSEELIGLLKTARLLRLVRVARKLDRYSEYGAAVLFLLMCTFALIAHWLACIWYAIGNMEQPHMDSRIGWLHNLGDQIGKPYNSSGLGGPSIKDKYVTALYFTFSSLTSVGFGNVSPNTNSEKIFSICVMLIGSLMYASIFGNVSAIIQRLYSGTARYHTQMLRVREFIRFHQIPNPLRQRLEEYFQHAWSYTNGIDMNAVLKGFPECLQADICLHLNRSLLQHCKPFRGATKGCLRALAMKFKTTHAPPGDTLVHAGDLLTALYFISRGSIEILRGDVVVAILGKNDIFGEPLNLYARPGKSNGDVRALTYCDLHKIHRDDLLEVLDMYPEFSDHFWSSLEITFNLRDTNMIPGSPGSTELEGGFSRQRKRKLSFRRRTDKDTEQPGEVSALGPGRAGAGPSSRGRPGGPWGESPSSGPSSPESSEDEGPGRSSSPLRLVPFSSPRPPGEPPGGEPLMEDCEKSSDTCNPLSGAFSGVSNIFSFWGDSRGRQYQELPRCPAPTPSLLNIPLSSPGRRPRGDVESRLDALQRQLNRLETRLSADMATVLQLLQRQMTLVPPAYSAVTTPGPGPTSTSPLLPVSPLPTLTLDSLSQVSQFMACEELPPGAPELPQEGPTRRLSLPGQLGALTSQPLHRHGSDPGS

**Q.** How did the “hERG current change (%, negative = inhibition) at 10uM” value turn out when `COc1ccc(NC(=O)C2CC(=O)OC2(C)C)cc1` (stereo not shown) was run?
**A.** 3.44%

**Q.** How did the “hERG current change (%, negative = inhibition) at 10uM” value turn out when `CCOc1cccc(CN2CCCC(CCC(=O)NCc3ccccc3F)C2)c1O` (stereo not shown) was run?
**A.** -65%

**Q.** How did the “hERG current change (%, negative = inhibition) at 10uM” value turn out when `N#C/C(=C\c1c(N2CCC(C(N)=O)CC2)nc2ccccn2c1=O)S(=O)(=O)c1ccc(Cl)cc1` was run?
**A.** -70.9%

**Q.** With `COc1ccc(S(=O)(=O)N2CCN(CCC(=O)Nc3ccccc3F)CC2)cc1` as the compound, how does the “hERG current change (%, negative = inhibition) at 10uM” value read?
**A.** -0.0172%

**Q.** How did the “hERG current change (%, negative = inhibition) at 10uM” value turn out when `Clc1ccc(Cl)c(OCCCCN2CCCCC2)c1` was run?
**A.** -59.2%

**Q.** Which “hERG current change (%, negative = inhibition) at 10uM” value does the source give for `O=C(Nc1ccc2c(c1)OCO2)N1CCCc2ccccc21` here?
**A.** 11.7%

**Q.** Which “hERG current change (%, negative = inhibition) at 10uM” value does the source give for `CC(C)N1CCN(Cc2ccccc2-c2ccco2)CC1CCO` (stereo not shown) here?
**A.** -35.3%

**Q.** With `CC(=O)NCCCC(=O)NN1C(=S)N(Cc2ccccc2)C(=O)C1CC(=O)Nc1cccc(C)c1` (stereo not shown) as the compound, how does the “hERG current change (%, negative = inhibition) at 10uM” value read?
**A.** 8.8%

**Q.** `Cc1nn(-c2ccccc2)c(C)c1/C=N/NC(=O)CSc1nnc(-c2ccccc2)n1-c1ccc(Cl)cc1` was tested. Which “hERG current change (%, negative = inhibition) at 10uM” value did it give?
**A.** 5.46%

**Q.** Which “hERG current change (%, negative = inhibition) at 10uM” value does the source give for `Cc1cc(C)c(NC(=S)NC(=O)c2c(Cl)c(C)nn2C)c([N+](=O)[O-])c1` here?
**A.** 12.2%

**Q.** For `O=C(/C=C/c1cccc([N+](=O)[O-])c1)N1CCN(Cc2ccccc2)CC1`, which “hERG current change (%, negative = inhibition) at 10uM” value is on record?
**A.** -47.5%

**Q.** Which “hERG current change (%, negative = inhibition) at 10uM” value does the source give for `COc1ccccc1NS(=O)(=O)c1ccc(-c2cc(C)no2)s1` here?
**A.** -69.5%

**Q.** Which “hERG current change (%, negative = inhibition) at 10uM” value does the source give for `COc1cccc(C=NCC(C)N=Cc2cccc(OC)c2O)c1O` (stereo not shown) here?
**A.** 3.33%

**Q.** Which “hERG current change (%, negative = inhibition) at 10uM” value does the source give for `C/C(=N\NC(=O)c1nnn(-c2nonc2N)c1CSc1ccccc1)c1ccc2c(c1)OCO2` here?
**A.** 17.5%

**Q.** With `CCOC(=O)c1c(C)[nH]c(C(=O)N2CCc3cc(OC)c(OC)cc3C2)c1C` as the compound, how does the “hERG current change (%, negative = inhibition) at 10uM” value read?
**A.** -12.3%

**Q.** `CC(=O)N1CCc2cc(S(=O)(=O)NC(Cc3ccccc3)C(=O)NCCN3CCCCC3C)ccc21` (stereo not shown) was tested. Which “hERG current change (%, negative = inhibition) at 10uM” value did it give?
**A.** 5.72%

**Q.** Which “hERG current change (%, negative = inhibition) at 10uM” value does the source give for `C(=C\c1ccccc1)/CSc1nnc(-c2ccncc2)n1Cc1ccco1` here?
**A.** -63.9%

**Q.** `CCCN(CCC)CCCNC(=O)c1cc2cc3ccc(OC)cc3nc2o1` was tested. Which “hERG current change (%, negative = inhibition) at 10uM” value did it give?
**A.** -52.8%

**Q.** With `COc1ccccc1N1CCN(C(=O)CN2C(=O)C3CCCCC3C2=O)CC1` (stereo not shown) as the compound, how does the “hERG current change (%, negative = inhibition) at 10uM” value read?
**A.** 22.7%

**Q.** For `CCOC(=O)N1CCC(N2C(=O)c3ccc(C(=O)O)cc3C2=O)CC1`, which “hERG current change (%, negative = inhibition) at 10uM” value is on record?
**A.** 9.66%

**Q.** How did the “hERG current change (%, negative = inhibition) at 10uM” value turn out when `CCOC(=O)c1c(CSc2nc(C)cc(C)c2C#N)n(C)c2cc(Br)c(OC(C)=O)cc12` was run?
**A.** 8.76%

**Q.** `COc1ccc(C(=O)C2CCCN(Cc3cccn3-c3ccc(Cl)cn3)C2)c(OC)c1` (stereo not shown) was tested. Which “hERG current change (%, negative = inhibition) at 10uM” value did it give?
**A.** -76%

**Q.** With `COc1ccc(NC(=S)N2CCN(Cc3ccccc3)CC2)cc1` as the compound, how does the “hERG current change (%, negative = inhibition) at 10uM” value read?
**A.** 0.401%

**Q.** Which “hERG current change (%, negative = inhibition) at 10uM” value does the source give for `Cc1nn(-c2ccc(F)cc2)c(C)c1CN1CCN(CCC(C)C)C(CCO)C1` (stereo not shown) here?
**A.** -36.3%

**Q.** Which “hERG current change (%, negative = inhibition) at 10uM” value does the source give for `CCn1cc(/C=C(/C#N)S(=O)(=O)c2ccccc2)cn1` here?
**A.** -8.15%

**Q.** Which “hERG current change (%, negative = inhibition) at 10uM” value does the source give for `Cc1ccc(OCCCN2CCOCC2)c([N+](=O)[O-])c1.O=C(O)C(=O)O` here?
**A.** -12%

**Q.** Which “hERG current change (%, negative = inhibition) at 10uM” value does the source give for `O=C(NC(NC(=S)Nc1ccccc1)C(Cl)(Cl)Cl)c1cccc(Cl)c1` (stereo not shown) here?
**A.** 7.91%

**Q.** With `COC(=O)c1sccc1NC(=S)N1CCCCC1C` (stereo not shown) as the compound, how does the “hERG current change (%, negative = inhibition) at 10uM” value read?
**A.** -25.6%

**Q.** With `Cn1c(=O)c2c(ncn2CC(=O)OCC(=O)NC2CCCc3ccccc32)n(C)c1=O` (stereo not shown) as the compound, how does the “hERG current change (%, negative = inhibition) at 10uM” value read?
**A.** 2.36%

**Q.** For `O=C(O)CSc1cc(C(F)(F)F)nc(-c2ccccn2)n1`, which “hERG current change (%, negative = inhibition) at 10uM” value is on record?
**A.** 5.55%

**Q.** `COc1ccccc1N1CCN(C2CCN(S(=O)(=O)c3ccc(NC(C)=O)cc3)CC2)CC1` was tested. Which “hERG current change (%, negative = inhibition) at 10uM” value did it give?
**A.** 0.727%

**Q.** For `Cc1cc(C(=O)CC#N)c(C)n1-c1ccc(OC(F)F)cc1`, which “hERG current change (%, negative = inhibition) at 10uM” value is on record?
**A.** -21.5%

**Q.** Which “hERG current change (%, negative = inhibition) at 10uM” value does the source give for `COc1ccccc1NC(=O)CSc1nnc(Cc2cccs2)n1C` here?
**A.** 5.99%

**Q.** How did the “hERG current change (%, negative = inhibition) at 10uM” value turn out when `Cc1ccc2[nH]c3c(=O)n(CCN4CCNCC4)cnc3c2c1` was run?
**A.** 7.36%

**Q.** `CC12CCC(C(=O)Nc3cccc(Cl)c3Cl)([C@H](Br)C1=O)C2(C)C` (stereo partly shown) was tested. Which “hERG current change (%, negative = inhibition) at 10uM” value did it give?
**A.** -39.6%

**Q.** For `CCN1CCN(c2nnc(-c3ccc(F)cc3)c3ccccc23)CC1`, which “hERG current change (%, negative = inhibition) at 10uM” value is on record?
**A.** -48.4%

**Q.** `CCc1cc(=O)oc2cc(C)cc(OCC(=O)NCCCN3CCOCC3)c12` was tested. Which “hERG current change (%, negative = inhibition) at 10uM” value did it give?
**A.** -11.1%

**Q.** `O=C(c1ccc(COc2ccccc2Cl)o1)N1N=C(C(F)F)CC1(O)C(F)F` (stereo not shown) was tested. Which “hERG current change (%, negative = inhibition) at 10uM” value did it give?
**A.** 17.1%

**Q.** For `OCC1(CCOc2ccccc2)CCN(CCCn2cccn2)CC1`, which “hERG current change (%, negative = inhibition) at 10uM” value is on record?
**A.** -73.1%

**Q.** For `COc1ccc(C(C)n2c(C)c3c(C)nnc(C)c3c2C)cc1` (stereo not shown), which “hERG current change (%, negative = inhibition) at 10uM” value is on record?
**A.** -57.9%

**Q.** How did the “hERG current change (%, negative = inhibition) at 10uM” value turn out when `O=c1c2ccccc2n2c(-c3cccc(Cl)c3)nnc2n1Cc1ccccc1` was run?
**A.** -11.8%

**Q.** How did the “hERG current change (%, negative = inhibition) at 10uM” value turn out when `CN(C)/C=C(\C#N)C(=O)N/N=C/c1ccc(F)cc1` was run?
**A.** -10.1%

**Q.** `CCOc1ccccc1N1CCN(C(=O)CC(C)(C)C)CC1` was tested. Which “hERG current change (%, negative = inhibition) at 10uM” value did it give?
**A.** 0.665%

**Q.** With `CCOc1ccc(C(=O)NCC(=O)N2CCC(C)CC2)cc1OCC` as the compound, how does the “hERG current change (%, negative = inhibition) at 10uM” value read?
**A.** 3.68%

**Q.** `Cc1ccccc1CN(c1ccc(C(=O)NCc2ccccn2)cc1)S(C)(=O)=O` was tested. Which “hERG current change (%, negative = inhibition) at 10uM” value did it give?
**A.** -35.4%

**Q.** Which “hERG current change (%, negative = inhibition) at 10uM” value does the source give for `O=c1c2cc([N+](=O)[O-])cc([N+](=O)[O-])c2[nH]n1-c1ccccc1` here?
**A.** 17.2%
